Results published in the supplement of paper PMC10037445.
The full ranking holds about 2,900 compounds; the median of “NF-kB SEAP reporter activity, fold change vs agonist alone” is about 0.99, and the highest 2% start at about 2.6. The sample holds the highest values, similar compounds and a random draw of the others, so the mix is not that of the screen.

Legend:
RAW-Dual [1] = assay: NF-kB SEAP reporter activity, fold change vs agonist alone; cytotoxicity flag (confluency mask): not cytotoxic; higher = enhanced NF-kB activity
Procedure, shortened: (§1)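 After 50 nL of library stock was delivered by pin tool to RAW-Dual macrophages (50,000 cells/well, DMEM, 384-well plates), a PRR agonist was added 1 h later and the plates were kept at 37 °C, 5% CO2. Twenty hours later, IRF was read from supernatant by QuantiLuc luminescence and NF-κB by QuantiBlue absorbance at 620 nm. Reporter activity is stated as fold change over agonist-alone wells. Wells with IncuCyte confluency under 70% of agonist controls in both mask sets were counted as cytotoxic.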

RAW-Dual [2] = assay: NF-kB SEAP reporter activity, fold change vs agonist alone; higher = enhanced NF-kB activity
Procedure, shortened: as §1

RAW-Dual [3] = assay: NF-kB SEAP reporter activity, fold change vs agonist alone; cytotoxicity flag (confluency mask): cytotoxic (confluency <70% of control); higher = enhanced NF-kB activity
Procedure, shortened: as §1

[4] = agonist: ODN 1826 (TLR9) 0.5 ug/mL
[5] = agonist: Pam2CSK4 (TLR2/6) 0.1 ug/mL
[6] = agonist: Pam3CSK4 (TLR2/1) 0.1 ug/mL
[7] = library stock concentration (final ~1000-fold dilution): 10 mM, cytotoxicity flag (confluency mask): not cytotoxic, agonist: MPLA (TLR4) […]
[8] = library stock concentration (final ~1000-fold dilution): 10 mM, cytotoxicity flag (confluency mask): cytotoxic (confluency <70% of control), agonist: Imiquimod (TLR7) […]
[9] = library stock concentration (final ~1000-fold dilution): 10 mM, cytotoxicity flag (confluency mask): cytotoxic (confluency <70% of control), agonist: MPLA (TLR4) […]
[10] = library stock concentration (final ~1000-fold dilution): 10 mM, cytotoxicity flag (confluency mask): not cytotoxic, agonist: Imiquimod (TLR7) […]

SMILES: COc1cc2ncnc(Nc3ccc(F)c(Cl)c3)c2cc1OCCCN1CCOCC1.Cl (library stock concentration (final ~1000-fold dilution): 10 mM)
- NF-kB SEAP reporter activity (RAW-Dual [1]; agonist: LPS (TLR4) 0.1 ug/mL): 1.23
- NF-kB SEAP reporter activity (RAW-Dual [1]; [4]): 0.277
- NF-kB SEAP reporter activity (RAW-Dual [1]; [5]): 0.967
- NF-kB SEAP reporter activity (RAW-Dual [1]; [6]): 0.737

SMILES: COc1cc2ncnc(Nc3ccc(F)c(Cl)c3)c2cc1OCCCN1CCOCC1.Cl
- NF-kB SEAP reporter activity (RAW-Dual [2]; [7]): 1.29

SMILES: Nc1nc(Nc2ccc(S(N)(=O)=O)cc2)nn1C(=O)c1c(F)cccc1F (library stock concentration (final ~1000-fold dilution): 10 mM)
- NF-kB SEAP reporter activity (RAW-Dual [3]; agonist: LPS (TLR4) 0.1 ug/mL): 0.637
- NF-kB SEAP reporter activity (RAW-Dual [3]; [4]): 1.29
- NF-kB SEAP reporter activity (RAW-Dual [3]; [5]): 0.632
- NF-kB SEAP reporter activity (RAW-Dual [3]; [6]): 0.864

SMILES: Nc1nc(Nc2ccc(S(N)(=O)=O)cc2)nn1C(=O)c1c(F)cccc1F
- NF-kB SEAP reporter activity (RAW-Dual [2]; [8]): 1.97
- NF-kB SEAP reporter activity (RAW-Dual [2]; [9]): 1.36

SMILES: CN1CCN(Cc2ccc(Nc3ncc(Cl)c(Nc4ccccc4S(=O)(=O)N(C)C)n3)cc2)CC1 (library stock concentration (final ~1000-fold dilution): 2 mM)
- NF-kB SEAP reporter activity (RAW-Dual [3]; agonist: LPS (TLR4) 0.1 ug/mL): 0.331
- NF-kB SEAP reporter activity (RAW-Dual [3]; [4]): 1.3
- NF-kB SEAP reporter activity (RAW-Dual [3]; [5]): 0.245
- NF-kB SEAP reporter activity (RAW-Dual [3]; [6]): 1.08

SMILES: CN1C(=O)c2sccc2N(C)c2nc(Nc3ccc(S(N)(=O)=O)cc3)ncc21 (library stock concentration (final ~1000-fold dilution): 10 mM)
- NF-kB SEAP reporter activity (RAW-Dual [1]; agonist: LPS (TLR4) 0.1 ug/mL): 5.75
- NF-kB SEAP reporter activity (RAW-Dual [1]; [4]): 3.02
- NF-kB SEAP reporter activity (RAW-Dual [1]; [5]): 1.22
- NF-kB SEAP reporter activity (RAW-Dual [1]; [6]): 2.56

SMILES: CN1C(=O)c2sccc2N(C)c2nc(Nc3ccc(S(N)(=O)=O)cc3)ncc21
- NF-kB SEAP reporter activity (RAW-Dual [2]; [10]): 1.86
- NF-kB SEAP reporter activity (RAW-Dual [2]; [7]): 2.45

SMILES: CN1CCN(Cc2ccc(Nc3ncc(Cl)c(Nc4ccccc4S(=O)(=O)N(C)C)n3)cc2)CC1
- NF-kB SEAP reporter activity (RAW-Dual [2]; library stock concentration (final ~1000-fold dilution): 2 mM, cytotoxicity flag (confluency mask): cytotoxic (confluency <70% of control), agonist: Imiquimod (TLR7) […]): 1.37
- NF-kB SEAP reporter activity (RAW-Dual [2]; library stock concentration (final ~1000-fold dilution): 2 mM, cytotoxicity flag (confluency mask): cytotoxic (confluency <70% of control), agonist: MPLA (TLR4) […]): 0.961

SMILES: COC(=O)c1ccc(O)c(O)c1
- NF-kB SEAP reporter activity (RAW-Dual [2]; [10]): 0.731
- NF-kB SEAP reporter activity (RAW-Dual [2]; [7]): 1.17

SMILES: COC(=O)c1ccc(O)c(O)c1 (library stock concentration (final ~1000-fold dilution): 10 mM)
- NF-kB SEAP reporter activity (RAW-Dual [1]; agonist: LPS (TLR4) 0.1 ug/mL): 0.81
- NF-kB SEAP reporter activity (RAW-Dual [1]; [4]): 0.654
- NF-kB SEAP reporter activity (RAW-Dual [1]; [5]): 0.603
- NF-kB SEAP reporter activity (RAW-Dual [1]; [6]): 0.553

SMILES: Cn1cc(C2=C(c3ccc(Cl)cc3Cl)C(=O)NC2=O)c2ccccc21 (library stock concentration (final ~1000-fold dilution): 10 mM)
- NF-kB SEAP reporter activity (RAW-Dual [1]; agonist: LPS (TLR4) 0.1 ug/mL): 3.23
- NF-kB SEAP reporter activity (RAW-Dual [1]; [4]): 2.04
- NF-kB SEAP reporter activity (RAW-Dual [1]; [5]): 1.49
- NF-kB SEAP reporter activity (RAW-Dual [1]; [6]): 2.34

SMILES: CS(=O)(=O)O.Cn1cc(C2=C(c3cn(CCCSC(=N)N)c4ccccc34)C(=O)NC2=O)c2ccccc21 (library stock concentration (final ~1000-fold dilution): 10 mM)
- NF-kB SEAP reporter activity (RAW-Dual [3]; agonist: LPS (TLR4) 0.1 ug/mL): 0.173
- NF-kB SEAP reporter activity (RAW-Dual [3]; [4]): 0.185
- NF-kB SEAP reporter activity (RAW-Dual [3]; [5]): 0.0599
- NF-kB SEAP reporter activity (RAW-Dual [3]; [6]): 0.138

SMILES: CS(=O)(=O)O.Cn1cc(C2=C(c3cn(CCCSC(=N)N)c4ccccc34)C(=O)NC2=O)c2ccccc21
- NF-kB SEAP reporter activity (RAW-Dual [2]; [8]): 0.13
- NF-kB SEAP reporter activity (RAW-Dual [2]; [9]): 0.222

SMILES: Cn1cc(C2=C(c3cccc(N)c3)C(=O)NC2=O)c2ccccc21 (library stock concentration (final ~1000-fold dilution): 10 mM)
- NF-kB SEAP reporter activity (RAW-Dual [1]; agonist: LPS (TLR4) 0.1 ug/mL): 1.83
- NF-kB SEAP reporter activity (RAW-Dual [1]; [4]): 2.18
- NF-kB SEAP reporter activity (RAW-Dual [1]; [5]): 1.59
- NF-kB SEAP reporter activity (RAW-Dual [1]; [6]): 2.2

SMILES: Cn1cc(C2=C(c3ccc(Cl)cc3Cl)C(=O)NC2=O)c2ccccc21
- NF-kB SEAP reporter activity (RAW-Dual [2]; [10]): 1.58
- NF-kB SEAP reporter activity (RAW-Dual [2]; [7]): 1.99

SMILES: Cn1cc(C2=C(c3cccc(N)c3)C(=O)NC2=O)c2ccccc21
- NF-kB SEAP reporter activity (RAW-Dual [2]; [10]): 1.55
- NF-kB SEAP reporter activity (RAW-Dual [2]; [7]): 1.7

SMILES: COc1cc2c3cc1Oc1c(OC)c(OC)cc4c1C(Cc1ccc(O)c(c1)Oc1ccc(cc1)CC3N(C)CC2)N(C)CC4.Cl.Cl (stereo unspecified) (library stock concentration (final ~1000-fold dilution): 10 mM)
- NF-kB SEAP reporter activity (RAW-Dual [1]; agonist: LPS (TLR4) 0.1 ug/mL): 1.44
- NF-kB SEAP reporter activity (RAW-Dual [1]; [4]): 0.2
- NF-kB SEAP reporter activity (RAW-Dual [1]; [5]): 1.08
- NF-kB SEAP reporter activity (RAW-Dual [1]; [6]): 1.19

SMILES: COc1cc2c3cc1Oc1c(OC)c(OC)cc4c1C(Cc1ccc(O)c(c1)Oc1ccc(cc1)CC3N(C)CC2)N(C)CC4.Cl.Cl (stereo unspecified)
- NF-kB SEAP reporter activity (RAW-Dual [2]; [10]): 0.379
- NF-kB SEAP reporter activity (RAW-Dual [2]; [7]): 1.37

SMILES: CC1(C)SC2C(NC(=O)C(N)c3ccccc3)C(=O)N2C1C(=O)OCOC(=O)C1N2C(=O)CC2S(=O)(=O)C1(C)C (stereo unspecified)
- NF-kB SEAP reporter activity (RAW-Dual [2]; [7]): 1.07

SMILES: CC1(C)SC2C(NC(=O)C(N)c3ccccc3)C(=O)N2C1C(=O)OCOC(=O)C1N2C(=O)CC2S(=O)(=O)C1(C)C (stereo unspecified) (library stock concentration (final ~1000-fold dilution): 10 mM)
- NF-kB SEAP reporter activity (RAW-Dual [1]; agonist: LPS (TLR4) 0.1 ug/mL): 1.06
- NF-kB SEAP reporter activity (RAW-Dual [1]; [4]): 0.886
- NF-kB SEAP reporter activity (RAW-Dual [1]; [5]): 1.16
- NF-kB SEAP reporter activity (RAW-Dual [1]; [6]): 0.993

SMILES: Cc1nc(-c2cn3c(n2)-c2ccc(-c4cnn(C(C)(C)C(N)=O)c4)cc2OCC3)n(C(C)C)n1
- NF-kB SEAP reporter activity (RAW-Dual [2]; [10]): 0.619
- NF-kB SEAP reporter activity (RAW-Dual [2]; [7]): 1.84

SMILES: CC(Oc1ccc2c(c1)OCCn1cc(-c3ncnn3C(C)C)nc1-2)C(N)=O (stereo unspecified) (library stock concentration (final ~1000-fold dilution): 10 mM)
- NF-kB SEAP reporter activity (RAW-Dual [1]; agonist: LPS (TLR4) 0.1 ug/mL): 2.07
- NF-kB SEAP reporter activity (RAW-Dual [1]; [4]): 1.1
- NF-kB SEAP reporter activity (RAW-Dual [1]; [5]): 0.894
- NF-kB SEAP reporter activity (RAW-Dual [1]; [6]): 1.41

SMILES: Cc1nc(-c2cn3c(n2)-c2ccc(-c4cnn(C(C)(C)C(N)=O)c4)cc2OCC3)n(C(C)C)n1 (library stock concentration (final ~1000-fold dilution): 10 mM)
- NF-kB SEAP reporter activity (RAW-Dual [1]; agonist: LPS (TLR4) 0.1 ug/mL): 2.74
- NF-kB SEAP reporter activity (RAW-Dual [1]; [4]): 1.31
- NF-kB SEAP reporter activity (RAW-Dual [1]; [5]): 0.996
- NF-kB SEAP reporter activity (RAW-Dual [1]; [6]): 1.15

SMILES: CC(Oc1ccc2c(c1)OCCn1cc(-c3ncnn3C(C)C)nc1-2)C(N)=O (stereo unspecified)
- NF-kB SEAP reporter activity (RAW-Dual [2]; [10]): 0.585
- NF-kB SEAP reporter activity (RAW-Dual [2]; [7]): 1.4

SMILES: OCC1OC(c2ccc(F)c(Cc3cc4ccccc4s3)c2)C(O)C(O)C1O (stereo unspecified)
- NF-kB SEAP reporter activity (RAW-Dual [2]; [10]): 1.06
- NF-kB SEAP reporter activity (RAW-Dual [2]; [7]): 1.04

SMILES: OCC1OC(c2ccc(F)c(Cc3cc4ccccc4s3)c2)C(O)C(O)C1O (stereo unspecified) (library stock concentration (final ~1000-fold dilution): 10 mM)
- NF-kB SEAP reporter activity (RAW-Dual [1]; agonist: LPS (TLR4) 0.1 ug/mL): 1.07
- NF-kB SEAP reporter activity (RAW-Dual [1]; [4]): 0.948
- NF-kB SEAP reporter activity (RAW-Dual [1]; [5]): 1.15
- NF-kB SEAP reporter activity (RAW-Dual [1]; [6]): 1.17
